This is part of a sample that, as a whole, favours compounds with a hit. Of some 83,000 tested, about 20% had one in any assay.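 Testing used 96-well plates and a 48-hour single-concentration exposure. Example: -40 means 40% of the starting cells died.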 Unmarked numbers belong to inactive results. The source made the active and inactive calls. Rule for the calls: active = growth percent below 10; inactive = the rest.

This experiment relates to HL-60(TB) leukemia. As to the kind of experiment: NCI-60 one-dose screen, 48 h (100 = growth as untreated, 0 = no growth, -100 = all killed). The following applies: 10 µM unless noted.
As for `Cn1cnc([N+](=O)[O-])c1S(=O)(=O)Oc1ccc(Cl)cc1`, the growth is -35.2% (active).
Then `CC(C)NS(=O)(=O)/N=C1\NC(=O)NC1=C(Cl)Cl`, with 55.6%; and `C[C@H](NC(=O)c1snnc1C1CC1)c1c(F)cccc1Cl`, with 146%; and `Nc1nc(N)c(-c2ccc(Cl)cc2)c(/C=C/c2ccc([N+](=O)[O-])cc2)n1`, with 47.8%.
The value for `NC(CC(=O)O)C(=O)OCc1ccccc1` (stereo not given) was 101%; that for `C[C@@H]1C(=O)N(C[C@H](Cc2ccccc2)NC(=O)OCc2ccccc2)[C@]1(Cc1ccccc1)C(=O)OCc1ccccc1` was 37.4%; that for `N=c1ccc2nc3ccc(N)cc3sc-2c1` was 0.816% (active).
The value for `Brc1ccc(-c2nc3ccccc3s2)cc1` was 99.6%.
On to `N=C(N)SCc1c2ccccc2c(CSC(=N)N)c2ccccc12`, for which the growth was 20.8%.
As to `COc1cccc2c1C(=O)c1c(O)c3c(c(O)c1C2=O)C[C@@](O)(C(=O)CO)C[C@@H]3O[C@H]1C[C@H](N)[C@@H](O)[C@H](C)O1`, the growth was 3.13% (active).
The value for `CN(Cc1cc(Br)cc(Br)c1O)Cc1cc(Br)cc(Br)c1O` was 22.7%; that for `Cc1nc(N)nc(N[C@@H](C)c2nc3cccc(NCc4ccc(C(=O)NO)cc4)c3c(=O)n2-c2ccccc2)n1` was 43.1%.
Then `Cc1cc(NCCCN(C)C)c2ccc3c(ccc4c(NCCCN(C)C)cc(C)nc43)c2n1`, with -60.2% (active); and `O=c1ncc(-c2ccc(C(F)(F)F)cc2)c(NC2CCCCCC2)[nH]1`, with 23.3%.
Then `COc1ccc(/C(C)=N/NC(=O)CSc2nc3ccccc3c(=O)n2Cc2ccc(S(N)(=O)=O)cc2)c(OC)c1`, with 102%; and `O=C(COc1ccc(/C=C2\Oc3ccccc3C2=O)cc1)Nc1nc2ccccc2s1`, with -68.9% (active); and `N=C(N)c1ccc(-c2ccc(-c3ccccc3)s2)nc1`, with 16.6%.
For `N/C(=N\OC(=O)c1ccccc1)C(C(=O)NOC(=O)c1ccccc1)C1CCCCC1` (stereo not given), the growth is 1.73% (active).
The value for `O=C1/C(=C/c2ccccc2)CN(CCC(=O)N2C/C(=C\c3ccccc3)C(=O)/C(=C/c3ccccc3)C2)C/C1=C\c1ccccc1` was 48%.
The value for `COc1c(C)c2c(c(O)c1C/C=C(\C)CCC(=O)O)C(=O)OC2` was 45.6%; that for `COc1ccc(/C=C2\COc3ccc(O)c(O)c3C2=O)c(OC)c1` was -13.2% (active).
The value for `Cc1ccc(OCCCCCCNCCO)c(C)c1` was -3.98% (active).
In the case of `NC(=S)NS(=O)(=O)c1ccc(N)cc1`, the growth is 94.5%.
Then `Cc1ccc2oc(=O)cc(-c3sc(N4CCCCC4)nc3-c3ccccc3)c2c1`, with 95%; and `Oc1ccc(N=Nc2nccs2)c(O)c1`, with 5.98% (active).
The value for `CCN(CC)CCOc1ccc2c(c1O)C(=O)c1ccccc1C2=O` was 71.4%.
Regarding `CNC(=O)c1cc(Oc2ccc3nc(NC(=O)NC(C)C)sc3c2)ccn1`, the growth was 47.8%.
Then `OCc1cccc(F)c1`, with 107%; and `Cc1ccc(/C(C#N)=C/c2ccc3c(c2)OCO3)cc1`, with 67.5%.
The value for `Cc1ccc(C(=O)N/N=C/c2cccc(Oc3ccccc3)c2)cn1` was 9.21% (active); that for `Cn1c2ccccc2c2ssc(=S)c21` was 43.5%.
Consider `S=c1[nH]nc(Cc2ccccc2)c(=S)[nH]1`, for which the growth is 98.5%.
Then `COc1ccc(-c2cc(-c3nnc(SCC(=O)Nc4ccc(/C(C)=N\O)cc4)o3)c3ccccc3n2)cc1`, with 104%.
The value for `NCCCNc1nc2ccccc2c2c(=O)c3cc(F)ccc3sc12` was -28.1% (active); that for `COc1cc(/C=C2\CCC/C(=C\c3cc(CN4CCOCC4)c(O)c(OC)c3)C2=O)cc(CN2CCOCC2)c1O` was 4.24% (active).
The value for `COc1cccc2c(N=NC(=O)c3ccc(S(N)(=O)=O)cc3)c(O)[nH]c12` was 98.4%.
Turning to `C=C(C)[C@@H]1CC[C@]2(C(=O)O)CC[C@]3(C)[C@H](CC[C@@H]4[C@@]5(C)C[C@@H](CC#Cc6ccc(Br)cc6)C(=O)C(C)(C)[C@@H]5CC[C@]43C)[C@@H]12`, the growth is 47.7%.
Then `N#CC(=C1SCS1)[N+](=O)[O-]`, with -4.02% (active); and `CC1(C)C(N)=Nc2cc(OCCCN3Cc4ccccc4C3)c(OCC3CC3)cc21`, with 36.2%.
Then `C#Cc1cccc(Nc2nc(C)nc3cc(NC(=O)CCl)ccc23)c1`, with -58% (active).

These data come from PubChem BioAssay (NCI).
